Compound activity (PubChem)
BaF3 tox: parental Ba/F3 cell viability inhibition, counter-screen for JAK2V617F inhibitor project, murine pro-B, CellTiter-Glo luminescence. CellTiter-Glo ATP luminescence. inhibition, % at 5.6 µM. actives 1.1% (n = 220,000). AID 1486, 2009;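 active means inhibition above a per-campaign cutoff, the mean inhibition of all tested compounds plus 3 SD, cut at about 27% in these data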;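 further: 0% = DMSO wells and 100% = JAK Inhibitor I control wells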
APP 5UTR inh: inhibitors of APP translation via 5'UTR reporter, primary screen, APP 5'UTR luciferase, SH-SY5Y cells | actives 0.82% (n = 190,000) | inhibition, % at 2 µM | SH-SY5Y APP 5'UTR-luciferase reporter, luminescence | AID 1285, 2008;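 active means inhibition above a set limit, derived from the sample mean plus 3 SD, cut at about 45% in these data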
aSyn UTR inh: MLPCN primary screen, SNCA 5' untranslated region. actives 0.82% (n = 300,000). alpha-synuclein 5'UTR reporter, inhibitor activity. AID 1813, 2009. inhibition, % (tested at 7.5 µM); in the data active means inhibition above about 60%;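 further: H4 neuroglioblastoma cells stably carrying SNCA 5'UTR luciferase fusion; 0% = DMSO wells and 100% = positive control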
Ba/F3 V617F tox: reduced viability of JAK2V617F-dependent Ba/F3 cells, primary screen, JAK2V617F inhibitor project, cell-based, Ba/F3 EpoR-JAK2V617F, luminescence; ATP luminescence; inhibition, % at 5.6 µM; actives 1.1% (n = 220,000);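 active means inhibition above the campaign mean plus 3 SD over all tested compounds, cut at about 24% in these data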;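 further: cytokine-independent growth of Ba/F3 cells driven by EpoR plus mutant JAK2; 0% = DMSO-treated cells and 100% = JAK inhibitor I control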
KLF5 inhibitor: KLF5 expression inhibitors, primary screen, DLD-1 cells, luminescence | DLD-1 KLF5 promoter-luciferase reporter | inhibition, % at 5 µM | actives 0.23% (n = 290,000);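 active means inhibition above a per-plate limit of that plate's mean compound inhibition plus 3 SD, cut at about 60% in these data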;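 further: 0% = DMSO wells and 100% = LY294002 at 200 µM; higher means less KLF5 promoter-driven luciferase light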
IEC-6 tox: cytotoxicity in IEC-6 intestinal epithelial cells, primary screen, cytotoxicity control for KLF5 inhibitor project, cell-based, luminescence; IEC-6 cytotoxicity, luminescence viability; inhibition, % at 5 µM; actives 0.78% (n = 290,000); AID 1825, 2009; in the data active means inhibition above about 22%;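 further: 0% = plate median of test compound wells and 100% = cytotoxic reference compound wells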
* marks the source's active call; other numbers are inactive results; u = inconclusive; x = not tested or not shown. The list is not random: actives were taken first. Their share in the collection is about 2.1%.

SMILES	BaF3 tox	APP 5UTR inh	aSyn UTR inh	Ba/F3 V617F tox	KLF5 inhibitor	IEC-6 tox
COc1ccc(-c2cc(=O)c3ccccc3[nH]2)cc1	1.7	-11.9	-79.1	-1.1	7.4	1.0
O=C(Nc1ccc(Cl)cc1)N1CCCN(c2ccc(C(F)(F)F)cc2[N+](=O)[O-])CC1	0.3	x	2.6	1.1	-17.8	9.5
CCOC(=O)N1CCN(Cc2ccc(OCC(O)CN3CCCCC3)cc2)CC1 (centres undefined)	x	x	10.1	x	-9.6	-3.5
FC(F)(F)c1ccccc1NC(=S)NN=C1CCCCCC1	-0.1	93.1*	-18.3	-2.1	-14.3	6.8
O=C(OCN1C(=O)c2ccccc2C1=O)c1cccs1	93.7*	-36.9	-0.6	1.6	10.8	-2.1
CC1CCN(Cc2cc(=O)oc3ccc4ccccc4c23)CC1	1.1	x	4.4	-3.5	-8.5	4.7
Cc1cc[n+](C(C)C(=O)c2ccc(-c3ccccc3)cc2)cc1 (centres undefined)	66.5*	-0.2	22.6	81.0*	-21.3	-5.3
C=CCN(c1ccccc1OC)S(=O)(=O)c1ccc(Cl)c(C(=O)Nc2ccc(N3CCOCC3)cc2)c1	10.2	17.3	89.2*	14.8	-3.9	-4.3
O=C(N=Nc1c(O)[nH]c2ccc(Br)cc12)c1cc(-c2cccs2)nc2ccccc12	4.0	27.7	81.4*	0.1	-10.8	5.9
Cc1ccc2nc(NC3=NCN(Cc4ccc5c(c4)OCO5)CN3)nc(C)c2c1	69.9*	93.8*	x	62.9*	6.0	9.1
CN1CC(C(=O)O)Cc2c1ccc1ccccc21 (centres undefined)	0.6	x	19.6	-0.6	-24.9	1.0
O=C(Cc1ccc(NC2=NC3CS(=O)(=O)CC3S2)cc1)NCCc1ccccc1 (centres undefined)	x	x	-20.8	x	-22.9	-0.6
C(#Cc1ccccc1)C[N+]1(CC#Cc2cccc3ccccc23)CCOCC1	50.2*	-0.7	x	55.7*	-7.4	-4.1
CCCCCCCCCCOC(=O)Cn1c(COc2ccccc2OC)[n+](C)c2ccccc21	x	x	80.6*	x	24.7	11.7
Cn1c(/C=C/c2ccc([N+](=O)[O-])o2)nc2ccccc2c1=O	67.0*	36.7	97.9*	87.3*	-21.2	5.8
NC(=O)N=Nc1c(O)[nH]c2ccc([N+](=O)[O-])cc12	0.3	x	2.3	-4.1	-18.1	2.3
CCOC(=O)c1[nH]c2ccc(Cl)cc2c1NC(=O)c1nonc1C	0.5	2.1	-11.2	-1.7	-16.4	-3.6
COc1ccc(C(=O)N2CCN(c3cccc(Cl)c3)CC2)cc1	3.3	-11.5	-3.6	-1.4	-5.4	8.1
C=CCn1c(C)cc(C(=O)COC(=O)/C=C/c2c(C)nn(C3CCS(=O)(=O)C3)c2Cl)c1C (centres undefined)	x	x	-13.2	x	x	x
CCOc1cccc2sc(N(CCCN(C)C)C(=O)c3ccc(S(=O)(=O)N(C)Cc4ccccc4)cc3)nc12	x	x	u	x	-22.5	1.4
c1ccc(CCCNCC2COc3ccccc3O2)cc1 (centres undefined)	-0.3	72.9*	3.1	1.1	-43.7	2.0
CCOC(=O)c1c(S(=O)(=O)N(C)C2CCCCC2)c(C)n(C)c1C	x	x	17.9	x	-10.8	-3.4
Cc1ccc(OCCN2CCN(C(=O)CCC(=O)Nc3nnc(CC(C)C)s3)CC2)cc1	3.3	x	-6.2	-2.6	-5.4	-0.9
Oc1ccccc1N=Nc1nc(-c2ccccc2)c(-c2ccccc2)[nH]1	97.1*	88.0*	107.2*	97.8*	49.9	0.2
COc1cc([N+](=O)[O-])cc(/C=N/NC(=O)c2ccc(NC(=O)c3ccc(C)cc3)cc2)c1O	1.3	86.7*	42.0	-1.0	-7.2	-4.8
CCC(Oc1ccccc1)C(=O)Nc1ccccn1 (centres undefined)	88.7*	-35.0	-46.0	-2.1	1.9	-2.2
CC(C)c1cc(C(=O)Nc2cc(Br)ccc2O)no1	29.1*	-37.9	-290.8	27.3*	-109.6	-3.8
CC(=O)N1CCN=C1SCc1cccc(F)c1	x	x	22.6	x	-20.2	2.8
CC(C)[C@@H](C(=O)N[C@@H](Cc1ccccc1)C(=O)O)N1C(=O)N2CCc3c([nH]c4ccccc34)[C@@]2(C)C1=O	x	x	11.7	x	12.9	2.1
